Laboratory results reported in ChEMBL document CHEMBL4513216, “Probing the Open Global Health Chemical Diversity Library for Multistage-Active Starting Points for Next-Generation Antimalarials” (ACS Infect Dis, 2020).
Hit rate of the full screen: of about 68,000 compounds, about 2,700 (4%) showed an effect of 50% or more. The entries come from a sample that favours strong results as a whole.

These molecules were tested on Plasmodium berghei (assay: Screen against P. berghei liver stage (PbLuc), transformed with Luciferase, at 2uM). Conditions: tested at 2 uM.
Type: functional, HepG2
`COc1ccnc(N2CCN(C(=O)N3CCOCC3)CC2)n1` gave an INHIBITION of 58.05%.
Molecule `CC(OCC1CC1)C(=O)N1CCCN(Cc2cnn(C)c2)CC1` (centres undefined) has an INHIBITION of 47.12%.
Work on `Cc1cccc(-n2nc(CC(C)C)nc2CS(C)(=O)=O)c1` yielded an INHIBITION of 3.92%.
Work on `O=C(Cc1ccccc1Cl)Nc1cnn(C2CCOC2)c1` (centres undefined) yielded an INHIBITION of 2.49%.
`O=C(Cn1cccn1)N1CCc2[nH]nc(-c3ccc4c(c3)OCO4)c2C1` gave an INHIBITION of 37.41%.
Work on `CC(C)N1CCC(N2CCOC3(CCCC3)C2)C1=O` (centres undefined) yielded an INHIBITION of -0.75%.
In the case of `O=C(CCn1cc(Cl)cn1)N1CCN(CC2CC2)[C@@H]2CS(=O)(=O)C[C@@H]21`, the INHIBITION is reported as 59.48%.
With `O=C(NCc1cccnc1)c1cn(CCc2ccccc2)nn1` the INHIBITION was 17.19%.
`CC(NCc1ccnc(OC2CCC2)c1)c1cnn(C)c1` (centres undefined) showed an INHIBITION of 18.98%.
`COCCN(Cc1cccc(O)c1)Cc1ccccc1F` was tested, and the INHIBITION was 35.48%.
For `Cc1ccc(CN2CCOC3(CCN(C(=O)N4CCCC4)CC3)C2)cc1`, the INHIBITION was 33.35%.
In the case of `O=C(NC1CC1)N1CCN(c2cnccn2)CC1`, the INHIBITION is reported as 11.24%.
Molecule `CS(=O)(=O)N[C@@H]1CN(Cc2ccccc2)C[C@@H]2CCCO[C@@H]21` has an INHIBITION of 14.39%.
`Cc1csc(N2CCN(C(=O)CCc3nccs3)CC2)n1` was tested, and the INHIBITION was -18.67%.
Work on `Cn1cc(C(=O)CC2CCCN2C(=O)c2cncc3ccccc23)cn1` (centres undefined) yielded an INHIBITION of 11.1%.
`Cc1nc(N(C)C)nc(N(C)Cc2cnccn2)c1C` gave an INHIBITION of 20.29%.
`CC(=O)N1CCC2(CC1)COC(COCc1ccccn1)C2` (centres undefined) gave an INHIBITION of 53.55%.
With `CCN1CCc2c(cccc2NC(=O)N(C)C2CCSC2)C1` (centres undefined) the INHIBITION was 51.9%.
Molecule `CCN(CC)C(CNC(=O)c1ccnc(N(C)C)c1)c1ccsc1` (centres undefined) has an INHIBITION of 86.89%.
With `Cc1cccc(NC(=O)CNC(=O)c2ccccc2F)c1` the INHIBITION was 53.99%.
`CC(C)(C)c1nnc(CN2CCOC(Cn3cccn3)C2)o1` (centres undefined) showed an INHIBITION of 11.18%.
`Cc1cccc(CN2C[C@@H]3CN(C(=O)c4cnoc4C)C[C@@H]3C2=O)n1` showed an INHIBITION of 35.89%.
For `COc1cccc(CC(=O)N2CCC3(CC2)OCCCC3O)c1OC` (centres undefined), the INHIBITION was 3.4%.
For `O=C(c1ccoc1)N1CCc2ncnc(NCc3ccccn3)c2CC1`, the INHIBITION was 1.01%.
`c1cc(CN2CCCCC2c2ccc(Nc3cnccn3)nc2)ccn1` (centres undefined) gave an INHIBITION of 42.53%.
`COCCN1C[C@H]2CN(C(=O)NCc3ccccc3)CCN2C1=O` was tested, and the INHIBITION was 14.21%.
Molecule `NC(=O)c1cc(C2CCCN(CCc3ccccn3)C2)n[nH]1` (centres undefined) has an INHIBITION of 58.53%.
`Cn1ncc2c(N[C@@H]3C[C@H]4CC[C@@H]3C4)nc(-c3ccncc3)nc21` was tested, and the INHIBITION was 67.85%.
In the case of `Cc1cnc(N2Cc3cnn(Cc4ccc(F)cc4)c3C2)nc1N(C)C`, the INHIBITION is reported as 41.78%.
In the case of `CC(C)c1nc(C2CCCN(C(=O)CCn3cncn3)C2)no1` (centres undefined), the INHIBITION is reported as 64.16%.
`COc1ccc(CN(C)c2ncc(S(N)(=O)=O)s2)c(OC)c1` showed an INHIBITION of 67.36%.
`CCCn1cnc2c1CN(S(=O)(=O)Cc1ccccc1)[C@H](C(=O)OC)C2` showed an INHIBITION of 60.6%.
`Cc1cc(-c2cccc(C(=O)O)c2)nc(C2CCN(C(C)C)CC2)n1` was tested, and the INHIBITION was 24.56%.
`Clc1ccc(-c2ccc(C3CNCCO3)nc2)cc1` (centres undefined) gave an INHIBITION of 39.65%.
`Cn1nccc1C(=O)N1CCN(C(=O)C2CC2)[C@@H]2CS(=O)(=O)C[C@@H]21` was tested, and the INHIBITION was 17.73%.
Work on `O=C(C1CCCC1)N1CC2(CCN(C3COC3)C2)OCc2ccccc21` (centres undefined) yielded an INHIBITION of 12.39%.
`Cc1cnn(C2CCCN(C(=O)c3cn(-c4ccccc4)nc3C)C2)c1` (centres undefined) was tested, and the INHIBITION was 86.75%.
`Cc1cc(C)c2nc(CN3CCC(C#N)CC3)cc(O)c2c1` gave an INHIBITION of 3.91%.
With `COCCNc1nc2c(c(NCCc3cccs3)n1)CCNCC2` the INHIBITION was -15.37%.
Molecule `CC(C)COC(=O)N1CCCN(C(C)c2nc(C(C)C)no2)CC1` (centres undefined) has an INHIBITION of 4.49%.
Molecule `COCC(NC(=O)c1ccco1)c1cccc(C(F)(F)F)c1` (centres undefined) has an INHIBITION of 39.45%.
In the case of `Cc1cc(C)c(C)c(OCCCNC(=O)NC(C)c2nncn2C)c1` (centres undefined), the INHIBITION is reported as 38.97%.
`CC(C)n1cnc2c(-c3cccnc3)nc(C3CCNCC3)cc21` gave an INHIBITION of -17.24%.
Molecule `CC(C)(C)C(=O)NS(=O)(=O)c1ccc(C#N)c(C(F)(F)F)c1` has an INHIBITION of 1.52%.
Work on `COc1ccc(-c2nccnc2C2CCN(C(C)=O)CC2)cc1` yielded an INHIBITION of -30.31%.
Work on `CCOc1cccc(CNC(=O)c2cnn(CC)c2C(F)(F)F)c1` yielded an INHIBITION of 40.97%.
Molecule `CSc1ccc(C(=O)C2CCCN(C(=O)CCCn3cncn3)C2)cc1` (centres undefined) has an INHIBITION of 49.98%.
In the case of `OCCn1nccc1C1CCN(CCOc2ccccc2)CC1`, the INHIBITION is reported as 39.72%.
In the case of `Cc1cc(N(C)C)nc(N2CCn3c(nnc3C(C)C)C2)n1`, the INHIBITION is reported as -6.64%.
`CC(C)(C)c1nc(CN2CCC(N3CCCCC3)CC2)no1` showed an INHIBITION of 40.47%.
`CC(CC(=O)O)CC(=O)Nc1sc2c(c1C(N)=O)CCc1ccccc1-2` (centres undefined) showed an INHIBITION of -0.22%.
`Cc1nc2c(c(NC(C)C)n1)CCN(C(=O)CCO)CC2` gave an INHIBITION of -13.61%.
`CC1CCN(CCNC(=O)c2scnc2Cl)CC1` gave an INHIBITION of 47.87%.
`Cc1noc(C)c1CN1CCN(c2ccnc(-c3ccccc3)n2)CC1` gave an INHIBITION of -5.53%.
`CC(=O)N1CCC(CCNC(C)c2cc(F)cc(F)c2)CC1` (centres undefined) gave an INHIBITION of 14.63%.
With `O=C1CC(N2CCN(c3ccccc3O)CC2)C(=O)N1Cc1cccs1` (centres undefined) the INHIBITION was 19.62%.
`Cc1cc(OCC(=O)NS(=O)(=O)c2c(C)noc2C)ccc1Cl` gave an INHIBITION of -12.48%.
`CC(C)N1CC[C@H]2[C@H](C[C@@H](Cn3cccn3)N2c2nccs2)C1` gave an INHIBITION of 34.42%.
`CN(Cc1noc(C2CC2)n1)C1CCN(CCn2cccn2)C1` (centres undefined) showed an INHIBITION of 10.1%.
For `Cc1nn(C)c(Oc2ccc(Cl)cc2)c1CN1CCOC(CN)C1` (centres undefined), the INHIBITION was 48.21%.
`Cc1nc(N)cc(C2CCN2CCC(N)=O)n1` (centres undefined) showed an INHIBITION of 11.32%.
Work on `Cc1nc(CCN(C)C(=O)CN2CCCCCC2)no1` yielded an INHIBITION of 51.9%.
For `CCN(CC1CCOC1)C(=O)c1ccn(-c2ccc(OC)cc2)n1` (centres undefined), the INHIBITION was -8.85%.
With `O=C(O)c1cc(-c2ccoc2)cc(S(=O)(=O)N2CCSCC2)c1` the INHIBITION was 7.09%.
Molecule `O=C(O)[C@]12CCCN(Cc3ccsc3)C[C@H]1CN(c1ccccn1)C2` has an INHIBITION of 27.73%.
With `O=C(Cc1ccsc1)NCCc1ccoc1` the INHIBITION was 42.8%.
`CCc1c(C(=O)O)nnn1-c1ccc(C)cc1C` showed an INHIBITION of -54.75%.
For `CNC(=O)c1sccc1S(=O)(=O)NC`, the INHIBITION was 31.27%.
`CC(Cn1cccn1)n1cnc2cccc(Cl)c2c1=O` (centres undefined) was tested, and the INHIBITION was 33.52%.
